In ChEMBL document CHEMBL4513216, “Probing the Open Global Health Chemical Diversity Library for Multistage-Active Starting Points for Next-Generation Antimalarials” (ACS Infect Dis, 2020):
Among all 68,000 compounds or so, about 2,700 (4%) showed an effect of 50% or more. This is one part of a sample in which strong results are shown more often than they occur.

test system: Plasmodium berghei; test: Screen against P. berghei liver stage (PbLuc), transformed with Luciferase, at 2uM; format: functional, HepG2; details: tested at 2 uM

SMILES | INHIBITION
Cc1cnc(N2Cc3cnn(Cc4ccc(F)cc4)c3C2)nc1N(C)C | 41.78%
COc1ccc(-c2ccc(C(=O)NCCCC(N)=O)c(F)c2)c(F)c1 | 53.81%
CCS(=O)(=O)CCN1CCN(C2CCC(C(C)C)CC2)CC1 (stereo not given) | 20.83%
NC1CCc2nc(-c3ccncc3)nc(Nc3cccc(F)c3)c2C1 (stereo not given) | -23.54%
Cc1cc(C(=O)N2CCCC(c3ccc(C(=O)O)cc3)C2)c(C)o1 (stereo not given) | -56.9%
Cc1cc(N2CCCC2c2nnc3n2CCCCC3)nc(N)n1 (stereo not given) | 38.89%
CCO[C@H]1CO[C@@]2(CCCN(S(=O)(=O)c3cccnc3)C2)C1 | 50.35%
O=C(NCCCc1cccs1)N1CCCCC1CCO (stereo not given) | 39.97%
CCN(C(=O)CS(=O)(=O)c1cc(OC)c(OC)cc1C)C1CC1 | 35.41%
CCc1nnc(C2Cc3ccccc3CN2Cc2cc(C)on2)o1 (stereo not given) | 33.9%
CC(C)c1cc(NC(CO)CO)n2nccc2n1 | 20.14%
COC(=O)CN(C(=O)c1ccc(Cl)o1)c1cccc(F)c1 | 34.65%
COCCCN1CCN(c2ncnc3nc(C)cc(C)c23)CC1 | 19.27%
O=C(Cc1ccsc1)N1CCC(Cn2cc(CCO)nn2)CC1 | 12.57%
CC1=NOC(C(=O)N2CCC(O)(c3ccc4nc(C)ccc4c3)CC2)C1 (stereo not given) | -70.57%
CC(C)(C)Oc1ccccc1CNC(=O)C1CCCOC1 (stereo not given) | 52.98%
Cc1noc(C)c1-c1ccc(C2CCCN2C(=O)c2ccncn2)nc1 (stereo not given) | 5.15%
CC1CN(C)c2ccccc2N(C(=O)c2ccc(=O)n(C)c2)C1 (stereo not given) | 15.47%
CN(CCCNC(=O)NCc1ccncc1)CC(F)(F)F | 21.71%
Cc1ccccc1[C@@H]1CN(CCOCCO)C[C@H]1C(=O)O | 35.46%
CSc1ccccc1C(=O)N(C)Cc1nncn1C(C)C | 36.79%
COc1cccc(CCn2ccnc2-c2cn(C3CCNCC3)nn2)c1 | -14.82%
COCCN(CC1CC1)c1nc(CCN)nc2sc(C)c(C)c12 | 13.65%
CS(=O)(=O)Cc1cc(F)ccc1NCc1nnsc1Cl | -13.68%
O=C(C1CCCC1)N1CC2(CCN(C3COC3)C2)OCc2ccccc21 (stereo not given) | 12.39%
O=C(NCCSc1ccccc1F)NCc1cccnc1 | 68.04%
Cc1ccc(C(=O)N2C[C@@H](NS(C)(=O)=O)[C@H](C(C)C)C2)cc1O | 51.72%
N#Cc1cccc(CN2Cc3nccn3CC(COCC3CC3)C2)c1 (stereo not given) | -17.39%

SMILES | INHIBITION
CCOCC(O)CN1CCN(C(=O)c2cc(Cl)ccc2F)CC1 (stereo not given) | 15.08%
Cc1[nH]c2c(C)ccc(C)c2c1CC(=O)NCCNc1cccnc1 | 64.92%
CCCN1CCC(N2CCN(c3cccc(C)n3)CC2)CC1 | 36.24%
c1cc2occc2c(N2CCCC(c3nncn3C3CC3)C2)n1 (stereo not given) | 12.62%
COCC(=O)N1CCN(C(=O)CCc2ccsc2)CC1 | 67.28%
CC(CNC(=O)c1c[nH]nn1)Oc1ccc(Cl)cc1 (stereo not given) | -4.64%
Cc1ncc2c(n1)CN(CC(=O)Nc1cc(C)on1)CC2 | 31.57%
CN(C)C(=O)N1CCC2(CCCN(Cc3cnn(C)c3)C2)C1 (stereo not given) | 40.67%
CCc1nnc(C(C)N2CCN(CCC(=O)NC3CC3)CC2)o1 (stereo not given) | 35.61%
Cc1cccc(COc2ccc(C(C)N)cc2)c1 (stereo not given) | 54.49%
O=C(O)c1nnn(Cc2cccc(C(F)(F)F)c2)c1-c1ccncc1 | 43.75%
CC(=O)N1CCC(NC(C)c2cnn(-c3ccc(F)cc3F)c2C)CC1 (stereo not given) | 79.21%
CC(C)N(CC(N)=O)C(=O)c1cnc(-c2ccc3c(c2)OCO3)s1 | 75.8%
CS(=O)(=O)NCCN1CCSCC1c1ccc(Cl)cc1 (stereo not given) | 36.28%
c1ccc(-c2nc(CN3CCCC3Cn3cncn3)no2)cc1 (stereo not given) | -5.3%
Cc1nn(C)c(Cl)c1C(=O)NCC1(C(N)=O)CCOCC1 | 32.02%
Cc1cc(C(=O)N(C)Cc2cccs2)nc(N2CCCCC2)n1 | -14.24%
O=C(O)c1ccccc1-n1cnc(CN2CCCc3ccccc32)c1 | 37.36%
CN1CCCC1CCn1ccnc1-c1ccc2ccccc2n1 (stereo not given) | 5.55%
CNS(=O)(=O)CC(=O)N1CCC(c2cc3ccccc3[nH]2)CC1 | -46.85%
CN(C)C(C(=O)N1CC(Oc2ccccc2F)C1)c1ccccc1F (stereo not given) | 19.07%
c1cncc(C2CC3(CCN(c4cnccn4)CC3)c3ccccc32)c1 (stereo not given) | -8.91%
Cc1ocnc1C(=O)N1CCN(CCOc2ccccc2)CC1 | 41.86%
CCn1cnnc1C1CCN(C(=O)c2ccoc2C)CC1 | 70.27%
CC(=O)N1CCC(Cc2nccnc2-c2c(C)n[nH]c2C)C1 (stereo not given) | 26.14%
COCCNc1nc(C)nc2c1CCN(CC1CCC(N)CC1)CC2 (stereo not given) | 57.67%
O=C(NC1CC1)[C@H]1C[C@H]2OCC[C@H]2N(Cc2ccc3ccccc3n2)C1 | 0.91%
